To fix the notation:
B1: PhoQ; a variant is named by its letters at X, in order, P23837 (parent)
chain: MKKLLRLFFPLSLRVRFLLATAAVVLVLSLAYGMVALIGYSVSFDKTTFRLLRGESNLFYTLAKWENNKLHVELPENIDKQSPTMTLIYDENGQLLWAQRDVPWLMKMIQPDWLKSNGFHEIEADVNDTSLLLSGDHSIQQQLQEVREDDDDAEMTHSVAVNVYPATSRMPKLTIVVVDTIPVELKSSYMVWSWFIYVLSANLLLVIPLLWVAAWWSLRPIEALAKEVRELEEHNRELLNPATTRELTSLVRNLNRLLKSERERYDKYRTTLTDLTHSLKTPLXXLQXXLRSLRSEKMSVSDAEPVMLEQISRISQQIGYYLHRASMRGGTLLSRELHPVAPLLDNLTSALNKVYQRKGVNISLDISPEISFVGEQNDFVEVMGNVLDNACKYCLEFVEISARQTDEHLYIVVEDDGPGIPLSKREVIFDRGQRVDTLRPGQGVGLAVAREITEQYEGKIVAGESMLGGARMEVIFGRQHSAPKDE

The record followed here is a collection of fitness landscapes (doi:10.1126/science.1257360).

The full ranking holds about 140,000 sequences; the median of “enrichment ratio after two sorts for PhoP signalling” is about 0, and the highest 2% start at about 11. The full list was thinned out, with the highest values kept by preference.

Variants of B1 are the subject of this experiment. The experiment is described as follows: enrichment ratio after two sorts for PhoP signalling (ratio (wild type AVST 3.29)); higher = more functional. The note with it: with PhoP (E. coli).
For SFIL, the enrichment ratio is at most 0.25.

Regarding GTSW, the enrichment ratio was at most 0.25.

Take QVGM: the enrichment ratio was determined as 0.458.

For the variant TTQP, the enrichment ratio is at most 0.25.

As to LWAS, the enrichment ratio was at most 0.25.

As for DYTN, the enrichment ratio is at most 0.25.

For the variant HRCM, the enrichment ratio is at most 0.25.

Regarding GMCK, the enrichment ratio was at most 0.25.

GMCM: the enrichment ratio came out at 22.

Consider KMCM, for which the enrichment ratio is at most 0.25.

Take TRCM: the enrichment ratio stood at 12.4.

Regarding KRCM, the enrichment ratio is at most 0.25.

Regarding EYMP, the enrichment ratio was at most 0.25.

As to MHHS, the enrichment ratio is at most 0.25.

For YVFC, the enrichment ratio is at most 0.25.

As for GPTW, the enrichment ratio is at most 0.25.

As for RAKA, the enrichment ratio is at most 0.25.

AGTI: the enrichment ratio amounted to 16.7.

On to KSTI, for which the enrichment ratio was at most 0.25.

Regarding RGTI, the enrichment ratio is at most 0.25.

On to AGTH, for which the enrichment ratio is 5.3.

AGTK: the enrichment ratio is at most 0.25.

In the case of TGTI, the enrichment ratio was 13.2.

For QIMM, the enrichment ratio was at most 0.25.

Take SDFW: the enrichment ratio was at most 0.25.

Take QQHA: the enrichment ratio is at most 0.25.

Turning to GQMD, the enrichment ratio was at most 0.25.

Turning to YKAP, the enrichment ratio was at most 0.25.

In the case of KLPM, the enrichment ratio is at most 0.25.

Consider FVPN, for which the enrichment ratio was at most 0.25.

Take AQQN: the enrichment ratio is at most 0.25.

As to ATAN, the enrichment ratio stood at 29.1.

As to AKAN, the enrichment ratio was at most 0.25.

Take YTAN: the enrichment ratio is at most 0.25.

Take AKAA: the enrichment ratio came out at 4.65.

For the variant AKAS, the enrichment ratio was found to be 9.64.

Regarding AQAA, the enrichment ratio came to 12.7.

For ATMN, the enrichment ratio was at most 0.25.

WQAS: the enrichment ratio is at most 0.25.

Take AQAS: the enrichment ratio was found to be 18.6.

With IQAA, the enrichment ratio was at most 0.25.

On to AQAN, for which the enrichment ratio is 18.7.

Turning to AYFR, the enrichment ratio was at most 0.25.

WMYW: the enrichment ratio is at most 0.25.

Take IMAW: the enrichment ratio was at most 0.25.

For RNGP, the enrichment ratio was at most 0.25.

PWQL: the enrichment ratio amounted to 0.791.

As for DNHF, the enrichment ratio was at most 0.25.

In the case of TNNI, the enrichment ratio stood at 3.41.

Take MAGF: the enrichment ratio amounted to 14.5.

Take MAGS: the enrichment ratio worked out at 17.7.

For NAGF, the enrichment ratio was at most 0.25.

MAGD: the enrichment ratio was at most 0.25.

For the variant MAVK, the enrichment ratio is at most 0.25.

Take KAGF: the enrichment ratio was at most 0.25.

For the variant AHRA, the enrichment ratio is at most 0.25.

Consider CFDS, for which the enrichment ratio was at most 0.25.

For the variant MCPV, the enrichment ratio is at most 0.25.

Take DLEL: the enrichment ratio was at most 0.25.

With LYPG, the enrichment ratio is at most 0.25.

Regarding ASTH, the enrichment ratio was 6.74.

Take ASMH: the enrichment ratio turned out to be 16.5.

For the variant ASVH, the enrichment ratio was 8.62.

With ASCF, the enrichment ratio was determined as 9.91.

As for ASCH, the enrichment ratio is 13.6.

With KSMH, the enrichment ratio is at most 0.25.

Take KDVM: the enrichment ratio was at most 0.25.

As for DIWH, the enrichment ratio is at most 0.25.

Consider RDYH, for which the enrichment ratio is at most 0.25.

On to KKLQ, for which the enrichment ratio is at most 0.25.

On to YHEH, for which the enrichment ratio was at most 0.25.

As for RDFI, the enrichment ratio is at most 0.25.

For STYT, the enrichment ratio was determined as 0.437.

As for QEYT, the enrichment ratio was 20.9.

Regarding LNYT, the enrichment ratio is at most 0.25.

Turning to LEYT, the enrichment ratio was 11.9.

As to MVFE, the enrichment ratio was at most 0.25.

Regarding FFFQ, the enrichment ratio is at most 0.25.

Regarding MVFQ, the enrichment ratio came to 13.2.

In the case of QRYT, the enrichment ratio is at most 0.25.

For the variant MVHP, the enrichment ratio came out at 0.338.

Consider QGFQ, for which the enrichment ratio is 13.4.

In the case of LTYT, the enrichment ratio is at most 0.25.

On to QGFE, for which the enrichment ratio was at most 0.25.

As to PAIE, the enrichment ratio was at most 0.25.

As to FSRF, the enrichment ratio was at most 0.25.

For SYCE, the enrichment ratio worked out at 2.48.

With VEGN, the enrichment ratio was at most 0.25.

Consider RAVD, for which the enrichment ratio was at most 0.25.

As to VDID, the enrichment ratio was at most 0.25.

QGGG: the enrichment ratio came out at 17.7.

Regarding FFWS, the enrichment ratio is at most 0.25.

For QGWS, the enrichment ratio came to 20.8.

On to QGCI, for which the enrichment ratio stood at 19.5.

Regarding QGCS, the enrichment ratio was at most 0.25.

With QGYK, the enrichment ratio amounted to 0.706.

As to QGYV, the enrichment ratio is 11.2.

Take FQWS: the enrichment ratio is at most 0.25.

TPGG: the enrichment ratio is at most 0.25.

Turning to QGCK, the enrichment ratio is at most 0.25.

On to QGYI, for which the enrichment ratio is 17.5.

On to FFGG, for which the enrichment ratio is at most 0.25.

As for NSEV, the enrichment ratio is at most 0.25.

For GKAT, the enrichment ratio is at most 0.25.

As for WHGN, the enrichment ratio is at most 0.25.

Regarding NVPF, the enrichment ratio was at most 0.25.

Take MAFQ: the enrichment ratio stood at 24.4.

Turning to QPWS, the enrichment ratio was at most 0.25.

As to STYI, the enrichment ratio was at most 0.25.

For the variant QGWI, the enrichment ratio turned out to be 22.5.

Take QEWS: the enrichment ratio amounted to 13.4.

Regarding QEFA, the enrichment ratio turned out to be 0.476.

On to QRWS, for which the enrichment ratio is at most 0.25.

MEFQ: the enrichment ratio was determined as 3.08.

For the variant QGRA, the enrichment ratio is at most 0.25.

Consider MAFE, for which the enrichment ratio was 8.88.

For the variant QGDS, the enrichment ratio is at most 0.25.

For QEYI, the enrichment ratio was 13.9.

On to RMEL, for which the enrichment ratio was at most 0.25.

DLMW: the enrichment ratio was at most 0.25.

As for PLYK, the enrichment ratio was at most 0.25.

Turning to KDVS, the enrichment ratio was at most 0.25.

Take RYGQ: the enrichment ratio is at most 0.25.

As to QQYQ, the enrichment ratio was at most 0.25.

For NKEY, the enrichment ratio is at most 0.25.

TTLW: the enrichment ratio was at most 0.25.

VACH: the enrichment ratio was at most 0.25.

Consider ISIQ, for which the enrichment ratio is at most 0.25.

Consider FFGS, for which the enrichment ratio is at most 0.25.

QPGS: the enrichment ratio was at most 0.25.

As to FFWE, the enrichment ratio was at most 0.25.

For QGWE, the enrichment ratio was determined as 14.3.

As to FCWE, the enrichment ratio was at most 0.25.

Consider QGGS, for which the enrichment ratio came to 14.5.

Take FTRQ: the enrichment ratio was at most 0.25.

DCTH: the enrichment ratio is at most 0.25.

In the case of VFMI, the enrichment ratio was at most 0.25.

With SHFN, the enrichment ratio was at most 0.25.

Take FRIN: the enrichment ratio was at most 0.25.

NSSC: the enrichment ratio is at most 0.25.

For TSSC, the enrichment ratio is 12.8.

For the variant KSTC, the enrichment ratio is at most 0.25.

In the case of FSSA, the enrichment ratio was at most 0.25.

Regarding KSSC, the enrichment ratio is at most 0.25.

As for TSSA, the enrichment ratio is 11.3.

Regarding KSSA, the enrichment ratio was at most 0.25.

Take SPTC: the enrichment ratio is at most 0.25.

Consider TVTC, for which the enrichment ratio came to 14.5.

Turning to TSNK, the enrichment ratio was at most 0.25.

Regarding MMTC, the enrichment ratio is at most 0.25.

Take TSTC: the enrichment ratio was found to be 17.2.

For the variant NVLH, the enrichment ratio was at most 0.25.

As to LSRG, the enrichment ratio is at most 0.25.

In the case of REYW, the enrichment ratio is at most 0.25.

For the variant PQTM, the enrichment ratio was at most 0.25.

Consider SPEK, for which the enrichment ratio is at most 0.25.

Regarding TVEK, the enrichment ratio was determined as 13.3.

Turning to PVEK, the enrichment ratio is at most 0.25.

As to PFML, the enrichment ratio is at most 0.25.

Take SGNG: the enrichment ratio was at most 0.25.

Take TKIS: the enrichment ratio stood at 4.17.

In the case of AKIM, the enrichment ratio stood at 4.82.

With MKIM, the enrichment ratio is at most 0.25.

Regarding TKIM, the enrichment ratio was determined as 15.1.

Consider TKQV, for which the enrichment ratio came out at 4.75.

Turning to TKIV, the enrichment ratio is 11.9.

Consider SEYW, for which the enrichment ratio was at most 0.25.

On to QMAQ, for which the enrichment ratio is at most 0.25.

Consider QWLW, for which the enrichment ratio is at most 0.25.

On to LLLD, for which the enrichment ratio was at most 0.25.

On to NKIV, for which the enrichment ratio is at most 0.25.

Regarding AKLS, the enrichment ratio was found to be 13.1.

For the variant TKLA, the enrichment ratio is 4.75.

Take AKLA: the enrichment ratio worked out at 5.14.

MKLS: the enrichment ratio is at most 0.25.

On to TKLS, for which the enrichment ratio was determined as 19.9.

For AILS, the enrichment ratio turned out to be 9.63.

Turning to QRQP, the enrichment ratio was at most 0.25.

On to INTT, for which the enrichment ratio was at most 0.25.

Regarding TEHN, the enrichment ratio was 11.9.

For the variant NEQI, the enrichment ratio was at most 0.25.

As to TEQH, the enrichment ratio was determined as 3.62.

Regarding TEQP, the enrichment ratio was at most 0.25.

Turning to TEQI, the enrichment ratio was 15.

For AQQM, the enrichment ratio was at most 0.25.

For the variant TEQA, the enrichment ratio is 13.7.

With NEQM, the enrichment ratio was at most 0.25.

On to MEQI, for which the enrichment ratio is at most 0.25.

As to TEQM, the enrichment ratio came out at 17.8.

Regarding MEHN, the enrichment ratio was at most 0.25.

In the case of YYHN, the enrichment ratio was at most 0.25.

LPHR: the enrichment ratio is at most 0.25.

As to ADGW, the enrichment ratio is at most 0.25.

For NDRR, the enrichment ratio was at most 0.25.

For the variant IIAQ, the enrichment ratio was at most 0.25.
